These results are taken from PubChem BioAssay.

A short description of assay [1]: small molecules captured by biotinylated probe aFSTL3 – biochemical, small-molecule microarray, fluorescence 635/667, stem cell growth factor project, primary screen (AID 1064).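 Note: measures binding of the biotinylated anti-FSTL3 antibody to printed compounds.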 To be noted: higher = more signal.
The nature of assay [2]: binders from COS7 lysate, DM2A8 probe, primary screen, torsin A project, cell lysate, small-molecule microarray, fluorescence 635/667 (AID 1065). The following applies: higher = more signal, COS7 lysate expressing mutant human TOR1A.
A short description of assay [3]: small molecules captured by biotinylated probe aFGF2 – biochemical, small-molecule microarray, fluorescence 635/667, stem cell growth factor project, primary screen (AID 1067).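 Note: measures binding of biotinylated aFGF2 protein to printed compounds on slides; z-score merges feature fluorescence and signal-to-noise across triplicate slides.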 The following applies: higher = more signal.
The nature of assay [4]: small molecules captured by biotinylated probe aFGF10 – biochemical, small-molecule microarray, fluorescence 635/667, stem cell growth factor project, primary screen (AID 1071).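 Note: score merges 667 nm spot intensity and signal to noise from triplicate slides.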 To be noted: higher = more signal.
For assay [5], the target named is Neurogenic locus notch homolog protein 2 (Homo sapiens) (UniProt Q04721). Put plainly: small molecules binding Notch2 protein – biochemical, small-molecule microarray, 635 nm fluorescence, stem cell growth factors, primary screen (AID 1073). The following applies: higher = more signal.
Assay [6] concerns the target Pro-neuregulin-1, membrane-bound isoform (Homo sapiens) (UniProt Q02297). Put plainly: small molecules binding neuregulin-1 protein – biochemical, small-molecule microarray, fluorescence 635/667, psychiatric disease protein project, primary screen (AID 1075).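 Note: score combines 667 nm spot fluorescence with signal to noise.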 To be noted: NRG1 binding, 635 nm fluorescence, higher = more signal.
Assay [7] has as its system Neuregulin-1 EGF-like domain. As to the kind of experiment: small molecules binding NRG1 EGF domain – biochemical, small-molecule microarray, 635 nm fluorescence, primary screen (AID 1081).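 Note: binding of the protein to compounds printed on small-molecule microarray slides.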 To be noted: higher = more signal.
Assay [8] in a line: FRG1 expression reporter modulators in myotubes – cell-based, C2C12 myotubes, firefly/Renilla luciferase, luminescence, FRG1 inhibition for FSHD, primary screen (AID 1084). To be noted: FRG1 promoter luciferase, higher = more signal, called active from +8 up or from −8 down.
The nature of assay [9]: small molecules captured by biotinylated probe aFST – biochemical, small-molecule microarray, fluorescence 635/667, stem cell growth factor project, primary screen (AID 1086).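 Note: score merges 667 nm fluorescence with signal-to-noise of each printed compound spot.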 To be noted: higher = more signal.
A short description of assay [10]: binders of probe aHhip on microarray, primary screen, stem cell growth factor project, biochemical, small-molecule microarray, fluorescence 635/667 (AID 1087).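 Note: score merges spot fluorescence at 667nm with spot signal to noise ratio.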 The following applies: higher = more signal.
Assay [11] concerns PRMT1 (protein arginine N-methyltransferase 1). As to the kind of experiment: small molecules binding arginine methyltransferase PRMT1 – biochemical, small-molecule microarray, 635 nm fluorescence, primary screen (AID 1088).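 Note: binding of Prmt1 protein to compounds spotted on small-molecule microarray slides.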 To be noted: higher = more signal.
The nature of assay [12]: growth effects on S. cerevisiae YJM789 – YJM789 clinical isolate, OD600, 24 h, basal, primary screen (AID 1089).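 Note: growth of clinical yeast isolate S. cerevisiae YJM 789 seeded 1000 cells per well; test concentration not given here.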 The following applies: higher = more signal, called active from +8 up or from −8 down.
Assay [13] can be described thus: S. pombe growth modifiers, basal conditions – strain 972, OD600, 24 h, no modulator, primary screen (AID 1090).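 Note: basal condition with compound alone and no growth modifier present; test concentration not given here.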 To be noted: S. pombe 972 growth, higher = more signal, called active from +8 up or from −8 down.
Assay [14] is described as follows: budding yeast growth modifiers under rapamycin – strain BY4716, OD600, 96 h, primary screen (AID 1091). Note: test concentration not given here. The following applies: S. cerevisiae BY4716 + rapamycin, higher = more signal, called active from +8 up or from −8 down.
Assay [15] deals with Torsin-1A-interacting protein 2 (Homo sapiens) (UniProt Q8NFQ8). Put plainly: small molecules binding lysate-expressed LULL1 – cell lysate, human LULL1 lysate, 635/667 nm fluorescence, primary screen (AID 1092).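 Note: probe is lysate of COS7 cells overexpressing human LULL1; score merges per-feature 667 nm fluorescence with signal-to-noise.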 The following applies: small-molecule microarray, hLULL1 lysate binding, 635 nm fluorescence; higher = more signal.
Chain of Torsin-1A-interacting protein 2 (Homo sapiens) (Q8NFQ8 whole entry, looked up): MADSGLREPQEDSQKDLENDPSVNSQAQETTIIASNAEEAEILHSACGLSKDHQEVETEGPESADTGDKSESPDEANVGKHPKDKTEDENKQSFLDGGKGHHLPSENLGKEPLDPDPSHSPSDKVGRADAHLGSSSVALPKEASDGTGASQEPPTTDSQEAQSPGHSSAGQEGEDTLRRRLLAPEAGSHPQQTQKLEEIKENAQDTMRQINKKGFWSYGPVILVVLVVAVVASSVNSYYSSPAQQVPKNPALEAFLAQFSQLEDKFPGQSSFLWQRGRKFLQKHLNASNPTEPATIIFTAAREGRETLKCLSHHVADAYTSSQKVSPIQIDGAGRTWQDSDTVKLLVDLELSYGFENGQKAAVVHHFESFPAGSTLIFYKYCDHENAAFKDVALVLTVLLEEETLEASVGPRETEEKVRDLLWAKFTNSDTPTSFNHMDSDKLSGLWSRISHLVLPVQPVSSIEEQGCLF
The nature of assay [16]: optical density change of DRC41 E. coli – strain DRC41, OD650, 24 h, E. coli filamentation project, primary screen (AID 1093).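 Note: MC1000 strain lacking acrAB efflux and sulA so SOS filamentation is blocked; test concentration not given here.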 The following applies: E. coli DRC41 growth, higher = more signal, called active from +8 up or from −8 down.
Assay [17] is described as follows: probe aLefty2 binding to arrayed compounds – biochemical, biotinylated probe, 635/667 nm fluorescence, primary screen (AID 1094).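 Note: score merges spot fluorescence near 667 nm with spot signal-to-noise ratio.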 The following applies: small-molecule microarray, higher = more signal.
In assay [18] the test system is Noggin (protein binding on small-molecule microarray). Put plainly: small molecules binding Noggin protein – biochemical, 635/667 nm fluorescence, primary screen (AID 1095).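 Note: score merges 667 nm feature fluorescence with signal to noise over triplicate slides.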 The following applies: 635 nm fluorescence, higher = more signal.
Assay [19] has as its target Neurogenic locus notch homolog protein 3 (Homo sapiens) (UniProt Q9UM47). As to the kind of experiment: small molecules binding NOTCH3 protein – biochemical, 635/667 nm fluorescence, primary screen (AID 1096). To be noted: small-molecule microarray, 635 nm fluorescence, higher = more signal.
Assay [20] can be described thus: probe aEGFR binding to arrayed compounds – biochemical, biotinylated probe, 635/667 nm fluorescence, primary screen (AID 1097).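 Note: probe is a biotinylated anti-EGFR antibody binding compounds printed on slides; score combines fluorescence near 667 nm and signal to noise of each spot.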 The following applies: small-molecule microarray, higher = more signal.

Molecules are shown by their SMILES. Activity calls are given as the source filed them.

Chain of Pro-neuregulin-1, membrane-bound isoform (Homo sapiens) (Q02297 whole entry, looked up, the tested form may be a part, canonical isoform): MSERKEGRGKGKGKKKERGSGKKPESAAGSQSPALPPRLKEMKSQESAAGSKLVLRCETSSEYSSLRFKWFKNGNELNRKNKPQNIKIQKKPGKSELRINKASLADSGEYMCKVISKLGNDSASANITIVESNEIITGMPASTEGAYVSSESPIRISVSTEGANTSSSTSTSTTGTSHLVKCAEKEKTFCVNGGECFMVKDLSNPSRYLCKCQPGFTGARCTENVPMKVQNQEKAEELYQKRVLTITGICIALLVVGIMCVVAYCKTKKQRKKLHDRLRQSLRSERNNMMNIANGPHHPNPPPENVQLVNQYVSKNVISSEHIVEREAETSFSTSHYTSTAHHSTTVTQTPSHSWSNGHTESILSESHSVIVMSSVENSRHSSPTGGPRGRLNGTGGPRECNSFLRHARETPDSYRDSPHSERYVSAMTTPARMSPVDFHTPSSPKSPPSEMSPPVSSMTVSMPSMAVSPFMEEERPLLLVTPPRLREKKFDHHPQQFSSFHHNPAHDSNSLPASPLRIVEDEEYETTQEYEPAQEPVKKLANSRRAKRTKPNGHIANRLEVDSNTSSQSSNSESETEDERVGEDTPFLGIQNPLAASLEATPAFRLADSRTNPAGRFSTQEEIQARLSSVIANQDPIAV
Chain of Neurogenic locus notch homolog protein 3 (Homo sapiens) (Q9UM47 whole entry, looked up): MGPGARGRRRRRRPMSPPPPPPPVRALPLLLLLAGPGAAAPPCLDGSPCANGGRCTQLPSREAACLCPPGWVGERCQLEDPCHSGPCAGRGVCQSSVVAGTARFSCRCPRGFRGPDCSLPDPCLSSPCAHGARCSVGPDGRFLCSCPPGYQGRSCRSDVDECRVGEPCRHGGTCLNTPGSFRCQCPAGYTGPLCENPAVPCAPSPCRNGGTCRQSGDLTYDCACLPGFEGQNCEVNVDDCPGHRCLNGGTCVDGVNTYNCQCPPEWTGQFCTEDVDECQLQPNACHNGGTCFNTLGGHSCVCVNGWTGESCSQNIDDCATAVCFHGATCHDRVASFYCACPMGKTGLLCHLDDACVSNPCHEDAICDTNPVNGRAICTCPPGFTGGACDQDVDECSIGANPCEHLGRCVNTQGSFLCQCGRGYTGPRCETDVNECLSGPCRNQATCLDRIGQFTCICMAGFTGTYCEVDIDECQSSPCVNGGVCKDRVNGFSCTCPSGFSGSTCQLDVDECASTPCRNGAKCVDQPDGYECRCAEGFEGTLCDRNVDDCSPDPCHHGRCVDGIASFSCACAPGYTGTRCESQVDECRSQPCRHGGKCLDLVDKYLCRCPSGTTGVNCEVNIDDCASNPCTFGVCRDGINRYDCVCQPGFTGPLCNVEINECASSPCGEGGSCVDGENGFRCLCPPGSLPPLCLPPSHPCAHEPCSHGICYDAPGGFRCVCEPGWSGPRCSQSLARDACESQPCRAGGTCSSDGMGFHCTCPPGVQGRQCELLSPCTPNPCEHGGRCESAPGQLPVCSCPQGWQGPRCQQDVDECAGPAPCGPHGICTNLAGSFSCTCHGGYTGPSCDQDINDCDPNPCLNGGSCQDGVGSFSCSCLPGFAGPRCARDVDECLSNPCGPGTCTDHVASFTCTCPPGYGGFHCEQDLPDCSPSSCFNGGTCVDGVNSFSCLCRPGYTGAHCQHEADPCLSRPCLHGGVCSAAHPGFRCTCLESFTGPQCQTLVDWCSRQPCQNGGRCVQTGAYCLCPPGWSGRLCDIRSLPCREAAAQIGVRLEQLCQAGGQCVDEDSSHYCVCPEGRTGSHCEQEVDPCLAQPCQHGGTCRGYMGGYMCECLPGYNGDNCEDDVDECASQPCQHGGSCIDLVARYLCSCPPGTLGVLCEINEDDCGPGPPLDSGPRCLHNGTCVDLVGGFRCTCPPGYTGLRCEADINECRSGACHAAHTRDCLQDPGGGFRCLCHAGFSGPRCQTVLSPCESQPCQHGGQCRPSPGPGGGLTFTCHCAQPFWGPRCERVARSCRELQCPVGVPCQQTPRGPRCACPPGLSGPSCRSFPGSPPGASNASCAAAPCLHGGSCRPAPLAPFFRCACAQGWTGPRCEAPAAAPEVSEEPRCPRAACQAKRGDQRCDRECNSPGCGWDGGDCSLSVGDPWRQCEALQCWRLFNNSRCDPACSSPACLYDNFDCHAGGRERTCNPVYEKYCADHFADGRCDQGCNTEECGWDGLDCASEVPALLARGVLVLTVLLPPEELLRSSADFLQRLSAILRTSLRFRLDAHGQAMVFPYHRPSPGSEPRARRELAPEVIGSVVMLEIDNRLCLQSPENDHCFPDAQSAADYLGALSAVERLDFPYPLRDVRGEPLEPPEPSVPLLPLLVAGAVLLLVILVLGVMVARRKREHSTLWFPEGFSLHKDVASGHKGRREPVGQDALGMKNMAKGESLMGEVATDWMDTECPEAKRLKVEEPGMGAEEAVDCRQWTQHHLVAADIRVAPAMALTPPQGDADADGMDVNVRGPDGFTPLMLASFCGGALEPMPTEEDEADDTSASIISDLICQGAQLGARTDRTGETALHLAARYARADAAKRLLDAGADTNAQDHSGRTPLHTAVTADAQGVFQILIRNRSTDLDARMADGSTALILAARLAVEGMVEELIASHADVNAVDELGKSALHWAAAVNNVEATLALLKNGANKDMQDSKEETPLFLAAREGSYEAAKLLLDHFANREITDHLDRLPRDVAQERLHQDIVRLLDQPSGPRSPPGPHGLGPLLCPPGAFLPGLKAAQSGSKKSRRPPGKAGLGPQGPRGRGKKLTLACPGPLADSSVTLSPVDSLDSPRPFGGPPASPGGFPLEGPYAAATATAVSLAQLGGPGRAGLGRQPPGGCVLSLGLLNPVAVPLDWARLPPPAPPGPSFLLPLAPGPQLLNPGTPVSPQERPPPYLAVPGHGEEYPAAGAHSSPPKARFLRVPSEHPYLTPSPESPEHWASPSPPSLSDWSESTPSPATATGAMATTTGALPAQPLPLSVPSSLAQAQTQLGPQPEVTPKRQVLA

On to `CC(C)CNC(=O)[C@@]1(C)c2ccccc2C(=O)N(Cc2cc(C(F)(F)F)cc(C(F)(F)F)c2)[C@H]1c1ccc(CO)cc1`, for which the composite z-score is 0.0317 in assay [1]; 0.0213 in assay [2]; -0.178 in [3]; -0.278 in [4]; -0.474 in assay [5]; -0.12 in assay [6]. For the same compound, the composite z-score in [7] was 0.492; in assay [9], -0.635; in assay [10], 0.0156; in [11], 1.3; in assay [15] it was 1.16; in assay [17] it was 0.0481. The results for the composite z-score in assay [18], in [19] and in [20] were -0.558, -0.966 and -0.1, respectively. The z-score in [8] is -1.43 (inactive); in assay [12], -0.721 (inactive); in assay [13], 0.4 (inactive); in assay [14] it was -0.699 (inactive); in assay [16], 0.497 (inactive).
In the case of `COc1ccc(C(=O)Nc2cccc(CN3C(=O)[C@]4(O[C@H](CCn5cc([C@H](O)c6ccccc6)nn5)[C@@H]([Si](C)(C)c5ccc(OC)cc5)[C@@H]4C)c4ccccc43)c2)cc1`, the composite z-score was 0.243 in assay [1]; -0.505 in assay [2]; -0.0709 in assay [3]; 0.266 in assay [4]; -0.122 in [5]; 1.04 in assay [6]. The composite z-score in assay [7] was 0.933; in assay [9], 0.0644; in [10], -0.0618; in [11] it was 0.682; in assay [15] it was 1.38; in assay [17] it was -0.0674. Besides, the results for the composite z-score in assay [18], in [19] and in assay [20] were 0.383, 0.889 and -0.128, respectively. The z-score in assay [8] was -0.454 (inactive); in assay [12] it was -0.228 (inactive); in assay [13], -1.99 (inactive); in [14], 0.678 (inactive); in [16] it was 1.48 (inactive).
For the compound `O=C1O[C@H](c2ccccc2)[C@H](c2ccccc2)N2[C@H]1[C@@H](C(=O)O)[C@]1(C(=O)Nc3ccc(C#CC4(O)CCCCCC4)cc31)[C@H]2c1ccc(O)cc1`, the composite z-score in assay [1] was -0.252; in assay [2], 0.128; in [3], -0.166; in assay [4], 0.439; in [5], -0.0475; in [6], 1.28. In addition, the composite z-score is 0.866 in assay [7]; -0.247 in assay [9]; -0.134 in assay [10]; 0.871 in [11]; 3.14 in [15]; -0.142 in assay [17]. The values for the composite z-score in [18], in [19] and in assay [20] were -0.292, 0.0139 and 0.192, respectively. Also, the z-score in [8] was -0.278 (inactive); in assay [12] it was -0.386 (inactive); in assay [13] it was -1.22 (inactive); in assay [14], -1.76 (inactive); in [16] it was 2.04 (inactive).
In the case of `COc1cc(NN2C(C(O)C3CCCCC3)C=CC3C(=O)N(c4ccccc4)C(=O)C32)cc(OC)c1OC` (stereo not given), the composite z-score in assay [1] was 1.44; in assay [2], -0.28; in assay [3], -0.116; in assay [4], 0.56; in assay [5], 1.7; in assay [6], 1.67. Moreover, the composite z-score in assay [7] is 1.18; in assay [9] it was 0.964; in assay [10] it was -0.202; in assay [11], 0.955; in assay [15] it was 3.25; in [17], 0.167. The values for the composite z-score in [18], in [19] and in [20] were -0.273, 1.07 and -0.0068, respectively. Besides, the z-score in assay [8] is 0.374 (inactive); in assay [12] it was 0.93 (inactive); in assay [13] it was 1.06 (inactive); in assay [14], 0.408 (inactive); in assay [16], -1.24 (inactive).
Take `NC(=O)[C@@H]1[C@H]2C(=O)O[C@H](c3ccccc3)[C@H](c3ccccc3)N2[C@H](c2ccc(OCCO)cc2)[C@@]12C(=O)Nc1ccc(C#CCCO)cc12`: the composite z-score in assay [1] was 0.398; in assay [2], 0.165; in assay [3], 0.0122; in assay [4], 0.786; in [5], 0.472; in assay [6], 1.23. Also, the composite z-score was 1.22 in assay [7]; -0.222 in [9]; -0.236 in assay [10]; 1.45 in assay [11]; 1.85 in assay [15]; 0.0847 in [17]. Also, the composite z-score in [18] was -0.159; in assay [19], -0.0629; in [20], -0.0622. The z-score was 1.62 (inactive) in [8]; 1.58 (inactive) in assay [12]; 0.883 (inactive) in assay [13]; 2.3 (inactive) in [14]; 0.459 (inactive) in assay [16].
